The list is not random: actives were taken first. Their share in the collection is about 10%.
Pf growth 96h – P. falciparum growth inhibition at 96 hour, primary screen for plastid delayed-death inhibitors. P. falciparum luciferase reporter growth, 96 h. Potency, µM (highest dose often 28.7 µM), inactives show top-dose activity change, negative = inhibition, actives largely listed as inhibitors. hit rate 6.9% among 320,000; active = well fitted inhibition curve with a large enough effect; inconclusive = small, poorly fitted or top-dose-only effect, or another doubt; inactive = no such curve, though single readings can be large or run the other way; also: potency is read from the fitted curve at half-maximal effect; % is scaled to controls: 0 for no effect and ±100 for the full control effect
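Delayed-death screen, second-generation endpoint: infected erythrocytes, 2% hematocrit, 0.05% parasitemia final; 96 hours at 37 C, 5% CO2; luciferase detection reagent; luminescence decrease equals reduced growth.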
SARS PLP yeast – blocks SARS-CoV papain-like protease in a yeast assay; S. cerevisiae expressing SARS-CoV PLpro, growth rescue; Potency, µM (top dose mostly 32.9 µM), without a hit: at the highest dose activity, positive = growth rescue, hits mostly activators; hit rate 0.19% among 330,000; AID 485353; also: potency is read from the fitted curve at half-maximal effect; 0% is about no effect; nearly all actives have a fitted effect of over 55% in size
Pf growth 48h – inhibits P. falciparum growth in the first generation, 48 h | Potency, µM (doses to about 28.7 µM), without a hit: top-dose activity change, negative = inhibition, hits mostly inhibitors | hit rate 5.9% among 310,000 | AID 504832 | P. falciparum luciferase growth in erythrocytes, 48 h; active = well fitted inhibition curve with a large enough effect; inconclusive = small, poorly fitted or top-dose-only effect, or another doubt; inactive = no such curve, though single readings can be large or run the other way; also: potency is read from the fitted curve at half-maximal effect; % is scaled to controls: 0 for no effect and ±100 for the full control effect
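Here the parasites carry a stable luciferase gene and grow inside erythrocytes in Albumax-based RPMI medium with compound for one erythrocytic cycle. Activity is scored as loss of luminescent signal.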
NS1 function inh – influenza NS1 inhibition; hit rate 0.4% among 270,000; Potency, µM (highest dose often 46.1 µM), inactives show top-dose activity, positive = more growth; also: potency is read from the fitted curve at half-maximal effect; actives are rising curves; nearly all actives have a fitted effect of over 50% in size
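OD600 was taken as the measure of yeast growth restored by compound in an NS1-expressing S. cerevisiae strain. Cells had been washed out of glucose medium and diluted 1:100 into galactose -URA medium, pH 6.0.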
Flu NS1 inh – validation of influenza NS1 protein function inhibitors. shares compounds with NS1 function inh. influenza NS1 function cell assay, 15-point titration. activity change, negative = inhibition, % at 32.9 µM. 1,400 tested, under 10 active; also: 0% is about no effect
* hit, by the source's call; ? = inconclusive; . = not tested or not shown; [ ] = another dose, or the depositor's remark. Unless noted, calls follow the shape of the full dose curve.

SMILES	Pf growth 96h	SARS PLP yeast	Pf growth 48h	NS1 function inh	Flu NS1 inh
COc1ccccc1NS(=O)(=O)c1cccc(C(=O)N/N=C/c2c(C)nn(-c3ccccc3)c2N2CCCC2)c1	?	5%	?	11µM*	28
Cc1cccc(NC(=O)CSCC(=O)N2CCN(C(=O)c3ccco3)CC2)c1	?	0%	-10%	.	.
Cc1ccc(C(=O)N/C(=C\c2ccc(-c3ccc(Br)cc3)o2)C(=O)NC2CCS(=O)(=O)C2)cc1 (configuration not stated)	-12%	-10%	-5%	?	3
COc1ccccc1NS(=O)(=O)c1ccc(N/N=C/c2ccccc2OCC(=O)O)c([N+](=O)[O-])c1	?	-1%	?	.	.
CC1(c2cccc(Br)c2)NC(=O)N(CC(=O)Nc2ccc(F)cc2)C1=O (configuration not stated)	-9%	3%	4%	8%	.
Cc1nn(C)cc1CN(C)C(=O)c1cc(COc2ccc(F)cc2F)on1	?	0%	-7%	1%	.
COc1cc(/C=C\C(=O)NCc2ccc3[nH]c(C)cc3c2)cc(OC)c1OC	13µM*	9%	12µM*	1.3µM*	21
CC(=O)N1CCN(C2=NC(=O)C(=C3CCCCC3)S2)CC1	-19%	-8%	?	7%	.
COc1cccc2cc(C(=O)OCc3ccccc3)c(=O)oc12	?	-3%	-9%	-39%	.
Nc1nc2c(s1)CCc1c-2cnn1-c1ccccc1	-13%	-31%	-7%	-134%	.
Cc1cc(NN)nc(Cc2ccccc2)n1	?	-3%	1%[0.00184 µM]	-3%	.
COc1ccccc1Nc1nc(-c2sc(NC(=O)c3ccc([N+](=O)[O-])cc3)nc2C)cs1	?	9%	?	18%	.
CCC(C)Sc1nnc(Cc2cc(=O)[nH]c(=O)[nH]2)n1-c1ccc(F)cc1 (configuration not stated)	3%	4%	.	8.9µM*	2
Cc1ccc(S(=O)(=O)N(Cc2ccccc2)c2ccccc2C(=O)Nc2ccccc2C(=O)NCc2ccco2)cc1	?	17%	10µM*	7.9µM*	-20
O=C1c2ccccc2C(=O)N1CCCOc1ccccc1	.	-7%	53%	-13%	.
Cc1nccc2c1[nH]c1ccccc12	28%	0%	6%	-10%	.
O=C(CSc1ccc(Cl)cc1)NC1=NN(c2ccccc2)C(=O)C1	0%	-1%	-6%	11µM*	24
O=S(=O)(N/N=C/c1ccc2c(c1)OCCO2)c1ccccc1	45%	2%	0%	?	3
Nc1nnn(CC(=O)N/N=C/c2ccccc2Cl)n1	52%	0%	13%	-3%	.
FC(F)(F)c1cccc(NC(=S)N2CCN(c3cccc(C(F)(F)F)c3)CC2)c1	5.9µM*	5%	-4%	?	31
Cn1c(=O)cc(OCC(=O)NCCCN2CCN(Cc3ccccc3)CC2)c2ccccc21	?	3%	?	11µM*	-8
O=C(N1CCOCC1)N1CCN(S(=O)(=O)c2ccc(F)cc2)CC1	99%	3%	-7%	-7%	.
C/C(CC(=O)Nc1ccc(N(C)C)cc1)=N\NC(=O)c1ccc(F)cc1	19%	1%	-11%	-7%	.
CC1CCCC(NC(=O)CN(C)CC(=O)Nc2ccc(F)cc2)C1C (configuration not stated)	35%	-3%	-15%	.	.
COc1ccccc1C(=O)NNC(=S)NC(=O)c1sc2ccccc2c1Cl	?	11%	12%	?	?
SMILES	Pf growth 96h	SARS PLP yeast	Pf growth 48h	NS1 function inh	Flu NS1 inh
Cc1c(CN2CCC(n3nccc3NC(=O)C3CCOC3)CC2)[nH]c2ccccc12 (configuration not stated)	-11%	-2%	11%	-1%	.
O=C(O)c1ccc2c(c1)C(=O)N([C@]1(C(=O)O)CC1c1ccccc1)C2=O (some centres not stated)	19%	-13%	-19%	.	.
COC(=O)c1ccc(CSc2nnc(NCc3ccccc3)s2)o1	?	-1%	?	14µM*	?
Cc1ccc(NC(=O)COC(=O)c2ccc3c(c2)OCO3)cc1S(=O)(=O)N1CCCCC1	-1%	-2%	18%	10µM*	6
COc1cc(/C=N/NC(=O)c2cc3ccccc3cc2O)ccc1OCCN1CCCCC1	?	13%	?	11µM*	-24
COCCNc1nc(N)c([N+](=O)[O-])c(NCC2CCCO2)n1 (configuration not stated)	-5%	16%	-2%	1%	.
O=C1N/C(=N/N=C/c2ccccc2)SC1(c1ccccc1)c1ccccc1	20%	15%	.	14µM*	2
COc1ccc(S(=O)(=O)N(C)c2ccc(C(=O)N3CCCCC3)cc2)cc1	-10%	2%	7%	-3%	.
CC(C)c1ccc(/C=N/NC(=O)c2nnn(-c3nonc3N)c2CN(C)C2CCCCC2)cc1	3%	1%	2%	1%	.
Cc1ccccc1-n1c(=O)cc(NCc2ccc3c(c2)OCO3)[nH]c1=O	?	12%	9.3µM*	?	10
Cn1c(=O)c(=O)n(C)c2cc(S(=O)(=O)CCC(=O)NCc3ccccc3)ccc21	?	7%	9%	3%	.
Cc1ccc(-n2ncc3c(SCC(N)=O)ncnc32)cc1C	?	3%	120%	15%	.
C/C(=N/NC(=O)Cc1cc(=O)[nH][nH]1)c1ccc([N+](=O)[O-])cc1	39%	7%	14%	13µM*	?
O=C(NC(=S)Nc1ccc(N2CCCC2)cc1)c1ccccc1[N+](=O)[O-]	4%	14%	69%	?	2
CCOC(=O)c1cn(Cc2ccccc2)nn1	?	-2%	25%	1.4µM*	-7
Cc1cncc(C(=O)O)[n+]1[O-]	5%	.	-7%	.	.
Cc1ccc(NC(=O)CCn2cccc2)cc1F	.	2%	.	-4%	.
COc1cnc(-c2ccccc2)nc1Oc1ccccc1C	?	-9%	?	7%	.
O=C(NCc1ccncc1)c1ccc(S(=O)(=O)Nc2ccccc2)cc1	-1%	3%	-9%	.	.
O=C(/C=C/c1ccc(Cl)c([N+](=O)[O-])c1)Nc1ccc(N2CCCC2)cc1	?	-11%	-24%	?	18
Cc1cc(C)nc(Nc2n[nH]c(COc3ccc4ccccc4c3)n2)n1	11%	4%	-5%	2µM*	15

Screens: PubChem BioAssay, National Center for Advancing Translational Sciences (NCATS)
